Source: PubChem BioAssay (Tox21)
Results filed as inconclusive are left out. The source made the active and inactive calls. Unless noted, calls come from the whole dose curve; as a rule, active = well fitted curve in the direction sought with a large enough effect in the repeat runs; inconclusive = weak or mixed curves; inactive = no such curve, though single readings can be large; an effect the other way counts as inactive or inconclusive.

How the values were obtained:
[1] = A CellTox Green Cytotoxicity Assay to monitor cytotoxicity in HepG2 cells - 0 hour (AID 1224882); note: nearly all actives have a fitted effect of over 35% in size; note: potency is the fitted concentration of half-maximal effect
Procedure, shortened: (§1)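 First, HepG2 cells (600/well) mixed with reagent were plated; second, after 5 h at 37 C they received compounds via pintool; third, fluorescence was measured at 0 h through 40 h at 8 h intervals.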

[2] = A CellTox Green Cytotoxicity Assay to monitor cytotoxicity in HepG2 cells - 32 hour (AID 1224883); note: nearly all actives have a fitted effect of over 50% in size; note: potency is the fitted concentration of half-maximal effect
Procedure, shortened: as §1

[3] = qHTS RealTime-Glo MT Cell Viability Assay in HepG2 cells - 16 hour (AID 1224885); note: nearly all actives have a fitted effect of over 50% in size
Procedure, shortened: (§2)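 Cells + NanoLuc/prosubstrate dispensed (600 cells/well) → 5 h at 37 C/5% CO2 → compounds in DMSO transferred → 40 h incubation at 37 C, luminescence read at 0, 8, 16, 24, 32, 40 h.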

[4] = qHTS RealTime-Glo MT Cell Viability Assay in HEK293 cells - 24 hour (AID 1224886); note: top concentration of the series differs between compounds; nearly all actives have a fitted effect of over 50% in size
Procedure, shortened: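 Tox21 10K qHTS, HEK293, 600 cells/well, RealTime-Glo reagent co-dispensed with cells; 5 h preincubation, compound by pintool, 37 C, luminescence at 0–40 h.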

[5] = qHTS RealTime-Glo MT Cell Viability Assay in HEK293 cells - 8 hour (AID 1224887); note: top concentration of the series differs between compounds; nearly all actives have a fitted effect of over 50% in size
Procedure, shortened: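 600 HEK293 cells per well, dispensed already mixed with RealTime-Glo MT reagents. Compound dosing came 5 h later. The same wells were read for luminescence at 0, 8, 16, 24, 32 and 40 h of exposure at 37 C.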

[6] = A CellTox Green Cytotoxicity Assay to monitor cytotoxicity in HEK293 cells - 16 hour (AID 1224888); note: nearly all actives have a fitted effect of over 35% in size; note: potency is the fitted concentration of half-maximal effect
Procedure, shortened: (§3)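 Dead-cell fluorescence measured kinetically: asymmetric cyanine dye, HEK293, 600 cells/well, 5 h settle, 23 nL cpd/DMSO, 37 C, reads 0–40 h every 8 h.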

[7] = qHTS RealTime-Glo MT Cell Viability Assay in HepG2 cells - 0 hour (AID 1224889); note: nearly all actives have a fitted effect of over 50% in size
Procedure, shortened: as §2

[8] = A CellTox Green Cytotoxicity Assay to monitor cytotoxicity in HepG2 cells - 8 hour (AID 1224890); note: nearly all actives have a fitted effect of over 45% in size; note: potency is the fitted concentration of half-maximal effect
Procedure, shortened: as §1

[9] = qHTS assay to identify small molecule antagonists of the androgen receptor (AR) signaling pathway using the MDA cell line in the presence of 0.5 nM R1881 - cell viability counter screen (AID 1259242); note: nearly all actives have a fitted effect of over 45% in size
Procedure, shortened: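 qHTS format. MDA-kb2 (MMTV-luc, AR/GR responsive) + cpd + 0.5 nM R1881 final, 16 hr 37C/0% CO2 → CellTiter-Fluor 30 min → fluorescence intensity.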

[10] = biological target: Estrogen receptor (Homo sapiens) (UniProt P03372); test: qHTS assay to identify small molecule antagonists of the estrogen receptor alpha (ER-alpha) signaling pathway using the BG1 cell line in the presence of 0.1 nM 17-beta-estradiol (AID 1259244); note: nearly all actives have a fitted effect of over 50% in size
Procedure, shortened: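 Reporter is a stably transfected luciferase under four estrogen responsive elements in VM7Luc4E2 cells expressing native full-length ER-alpha; inhibition of 0.1 nM (final) 17beta-estradiol-driven signal over 22 h is read by luminescence.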

[11] = qHTS assay to identify small molecule HDAC inhibitors (AID 1259364);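 note: wild-type HCT-116 cells with endogenous class I/II HDAC activity; top concentration of the series differs between compounds; nearly all actives have a fitted effect of over 45% in size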
Procedure, shortened: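 Quantitative high-throughput format: overnight-seeded HCT-116 cells got compounds for 2 hr at 37C; HDAC-Glo I/II reagent added, 30 min RT, luminescence measured.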

[12] = qHTS assay to identify small molecule HDAC inhibitors - cell viability counter screen (AID 1259365)
Procedure, shortened: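 Luminescence from CellTiter-Glo, developed 30min at room temperature, reports viability of wild-type HCT-116 cells treated 2hr with compounds at 37 C and 5% CO2 after overnight plating.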

[13] = qHTS assay to identify small molecule agonists of the sonic hedgehog signaling (Shh) pathway - cell viability counter screen (AID 1259366); note: nearly all actives have a fitted effect of over 50% in size
Procedure, shortened: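 Cytotoxicity counter screen run in the same wells as the Shh reporter assay. NIH/3T3 cells carrying a Gli1 response element–driven luciferase were treated with DMSO-dissolved compounds for 24hr, and live-cell protease activity was measured with CellTiter-Fluor.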

[14] = qHTS assay to identify small molecule agonists of the sonic hedgehog signaling (Shh) pathway (AID 1259368; calls by dose curve;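 note: NIH/3T3-derived 3T3Gli1-Luc cells carrying a stable Gli1-driven firefly luciferase reporter; series mostly up to about 92 µM; nearly all actives have a fitted effect of over 15% in size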)
Procedure, shortened: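 Quantitative high-throughput format using a Gli1-driven firefly luciferase reporter line derived from NIH/3T3 cells. After a 24 hr compound treatment at 37 C and 5% CO2, luminescence reported Gli1 response element activity.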

[15] = qHTS assay to identify small molecule antagonists of the sonic hedgehog signaling (Shh) pathway (AID 1259369; calls by dose curve; note: nearly all actives have a fitted effect of over 45% in size; note: potency is the fitted concentration of half-maximal effect)
Procedure, shortened: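 Stable Gli1-Luc reporter NIH/3T3 clone; quantitative HTS in stimulated mode with conditioned medium. Luminescence measured after 24hr compound treatment at 37 C.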

[16] = qHTS assay to identify small molecule antagonists of the estrogen receptor alpha (ER-alpha) signaling pathway using the BG1 cell line in the presence of 0.1 nM 17-beta-estradiol - cell viability counter screen (AID 1259241); note: nearly all actives have a fitted effect of over 40% in size
Procedure, shortened: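 VM7Luc4E2, 4,000 cells/well, phenol red-free medium + 10% charcoal-stripped FBS; 24 hr plating; cpd + 0.1 nM E2 final, 22 hr 37C/5% CO2; CellTiter-Fluor 30 min, fluorescence.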

[17] = qHTS assay to identify small molecule antagonists of the sonic hedgehog signaling (Shh) pathway - cell viability counter screen (AID 1259367); note: nearly all actives have a fitted effect of over 55% in size
Procedure, shortened: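 Cytotoxicity was assessed in parallel with Shh reporter activity by measuring live-cell protease fluorescence (CellTiter-Fluor) in NIH/3T3 cells stably carrying Gli1-Luc, treated with compound under conditioned medium stimulation for 23 hr plus 1 hr reagent incubation.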

[18] = A CellTox Green Cytotoxicity Assay to monitor cytotoxicity in HEK293 cells - 8 hour (AID 1224884); note: nearly all actives have a fitted effect of over 35% in size; note: potency is the fitted concentration of half-maximal effect
Procedure, shortened: as §3

[19] = qHTS assay to identify small molecule phospholipidosis (PLD) inducers (AID 1259344; active = well fitted curve in the direction sought with a large enough effect; an effect the other way counts as inactive or inconclusive)
Procedure, shortened: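 Cells (HepG2, 900 per well) attach for 4 h, receive LipidTOX Red and compound together, incubate 24 h at 37 C, are fixed 30 min with paraformaldehyde/Hoechst, then imaged at one site per well.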

[20] = biological target: Androgen receptor (Homo sapiens) (UniProt P10275); test: qHTS assay to identify small molecule antagonists of the androgen receptor (AR) signaling pathway using the MDA cell line in the presence of 0.5 nM R1881 (AID 1259243); note: nearly all actives have a fitted effect of over 50% in size
Procedure, shortened: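 Antagonist mode quantitative HTS in MDA-kb2 MMTV-luciferase cells, agonist R1881 at 0.5 nM final, 16 hr exposure at 37C and 0% CO2, luminescent detection.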
% is set by controls: 0 for no effect and ±100 for the full control effect.

Sequence of Estrogen receptor (Homo sapiens) (P03372 whole entry, looked up): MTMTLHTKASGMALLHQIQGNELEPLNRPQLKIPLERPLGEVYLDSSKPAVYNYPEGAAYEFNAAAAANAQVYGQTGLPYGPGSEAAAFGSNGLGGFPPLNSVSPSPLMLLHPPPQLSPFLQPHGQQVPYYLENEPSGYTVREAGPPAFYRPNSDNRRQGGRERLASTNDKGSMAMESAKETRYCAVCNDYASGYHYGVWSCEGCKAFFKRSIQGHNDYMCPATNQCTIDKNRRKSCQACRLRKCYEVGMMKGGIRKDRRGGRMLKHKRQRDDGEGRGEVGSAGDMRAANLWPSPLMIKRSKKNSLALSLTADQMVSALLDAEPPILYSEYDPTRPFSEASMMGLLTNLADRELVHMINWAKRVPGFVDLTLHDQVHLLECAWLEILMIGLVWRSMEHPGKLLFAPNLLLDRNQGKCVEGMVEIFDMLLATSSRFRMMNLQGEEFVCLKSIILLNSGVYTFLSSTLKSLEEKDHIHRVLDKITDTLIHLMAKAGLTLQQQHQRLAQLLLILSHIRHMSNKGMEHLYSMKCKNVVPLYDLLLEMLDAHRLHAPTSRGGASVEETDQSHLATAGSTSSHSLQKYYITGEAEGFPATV
Sequence of Androgen receptor (Homo sapiens) (P10275 whole entry, looked up): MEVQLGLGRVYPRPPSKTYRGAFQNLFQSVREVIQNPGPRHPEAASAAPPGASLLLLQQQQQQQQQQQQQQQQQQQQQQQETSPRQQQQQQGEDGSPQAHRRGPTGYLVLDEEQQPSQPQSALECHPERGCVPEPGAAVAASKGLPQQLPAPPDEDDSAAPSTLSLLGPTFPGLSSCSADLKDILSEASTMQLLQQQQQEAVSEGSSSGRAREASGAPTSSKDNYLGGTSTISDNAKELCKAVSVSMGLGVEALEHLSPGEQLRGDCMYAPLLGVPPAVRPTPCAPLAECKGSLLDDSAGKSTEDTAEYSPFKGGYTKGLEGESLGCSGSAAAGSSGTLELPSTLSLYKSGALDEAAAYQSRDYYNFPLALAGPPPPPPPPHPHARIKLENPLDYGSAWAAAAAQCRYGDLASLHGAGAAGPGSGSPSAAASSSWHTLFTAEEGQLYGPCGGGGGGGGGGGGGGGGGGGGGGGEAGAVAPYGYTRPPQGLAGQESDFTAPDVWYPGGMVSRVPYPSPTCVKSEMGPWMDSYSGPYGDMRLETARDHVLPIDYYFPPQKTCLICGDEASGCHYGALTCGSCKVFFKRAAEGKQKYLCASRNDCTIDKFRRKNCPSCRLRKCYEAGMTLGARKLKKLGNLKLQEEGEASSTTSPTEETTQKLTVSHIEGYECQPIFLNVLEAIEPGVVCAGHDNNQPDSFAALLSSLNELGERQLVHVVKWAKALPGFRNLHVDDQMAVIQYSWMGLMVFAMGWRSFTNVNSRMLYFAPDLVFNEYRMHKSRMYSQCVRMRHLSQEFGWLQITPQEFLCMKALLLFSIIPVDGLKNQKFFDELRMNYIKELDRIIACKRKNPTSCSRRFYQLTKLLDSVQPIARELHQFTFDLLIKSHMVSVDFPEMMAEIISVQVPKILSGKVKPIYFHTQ

CCCCC(CC)COC(=O)CCCCCCCCC(=O)OCC(CC)CCCC (configuration not stated)
inactive: Potency [1] | Potency [2] | Potency [3] | Potency [4] | Potency [5] | Potency [6] | Potency [7] | Potency [8] | Potency [9] | Potency [10] | Potency [11] | Potency [12] | Potency [13] | outcome [14] | Potency [15]

NC(=O)C(c1ccccc1)(c1ccccc1)[C@@H]1CCN(CCc2ccc3c(c2)CCO3)C1
inactive: Potency [3] | Potency [7] | Potency [16] | Potency [9] | Potency [10] | Potency [11] | Potency [17] | outcome [14]
active: Potency [1] 23.9 µM | Potency [2] 23.9 µM | Potency [6] 21.3 µM | Potency [8] 21.3 µM

CCOC(=O)C(F)(F)F
inactive: Potency [1] | Potency [2] | Potency [3] | Potency [4] | Potency [5] | Potency [6] | Potency [7] | Potency [16] | Potency [9] | Potency [11] | Potency [12] | Potency [17] | outcome [14] | Potency [15]

CC(C)(O)c1ccc(CNC(=O)c2cccnc2Oc2ccc(F)cc2)cc1
active: Potency [15] 0.273 µM
inactive: Potency [1] | Potency [2] | Potency [3] | Potency [5] | Potency [7] | Potency [8] | Potency [16] | Potency [9] | Potency [11] | Potency [12] | Potency [17] | outcome [14]

CC(C)O.CC(C)O.CCOC(=O)/C=C(\C)O.CCOC(=O)/C=C(\C)O.[Ti]
inactive: Potency [1] | Potency [2] | Potency [3] | Potency [4] | Potency [5] | Potency [6] | Potency [7] | Potency [16] | Potency [9] | Potency [11] | Potency [12] | Potency [13] | Potency [17] | outcome [14] | Potency [15]

CC(C)(C)Cl
inactive: Potency [1] | Potency [2] | Potency [3] | Potency [4] | Potency [5] | Potency [6] | Potency [7] | Potency [16] | Potency [9] | Potency [10] | Potency [11] | Potency [12] | Potency [13] | Potency [17] | outcome [14] | Potency [15]

C[Si](C)(CCCN)O[Si](C)(C)CCCN
inactive: Potency [1] | Potency [2] | Potency [3] | Potency [4] | Potency [5] | Potency [7] | Potency [8] | Potency [16] | Potency [9] | Potency [10] | Potency [11] | Potency [12] | Potency [13] | Potency [17] | outcome [14]

CN(Cc1ccc(C(C)(C)C)cc1)Cc1cccc2ccccc12
inactive: Potency [1] | Potency [18] | Potency [3] | Potency [4] | Potency [5] | Potency [6] | Potency [7] | Potency [8] | Potency [16] | Potency [9] | Potency [10] | PLD induction [19] -0.504% [at 7.66 µM] | Potency [11] | Potency [12] | Potency [13] | Potency [17] | outcome [14] | Potency [15]

CC(=O)c1ccc2c(c1)N(CCCN(C)C)c1ccccc1S2
inactive: Potency [1] | Potency [18] | Potency [3] | Potency [4] | Potency [5] | Potency [6] | Potency [7] | Potency [8] | Potency [16] | Potency [9] | Potency [10] | outcome [14] | Potency [15]

CCCOC(C(=O)OC1CCN(C)CC1)(c1ccccc1)c1ccccc1
inactive: Potency [1] | Potency [18] | Potency [3] | Potency [5] | Potency [8] | Potency [16] | Potency [9] | Potency [10] | Potency [11] | Potency [12] | outcome [14]
active: Potency [15] 21.1 µM

CCOC(=O)c1cccnc1
inactive: Potency [1] | Potency [18] | Potency [3] | Potency [4] | Potency [5] | Potency [6] | Potency [7] | Potency [8] | Potency [16] | Potency [9] | Potency [10] | Potency [19] | Potency [11] | Potency [12] | Potency [13] | Potency [17] | outcome [14] | Potency [15]

CC1=CCCC(C)(C)C12CCC(C)O2 (configuration not stated)
inactive: Potency [1] | Potency [2] | Potency [6] | Potency [7] | Potency [8] | Potency [16] | Potency [9] | Potency [11] | Potency [12] | Potency [13] | Potency [17] | outcome [14]

CCOC(=O)C1=C[C@]2(CC)CCCN3CCc4c(n1c1ccccc41)[C@@H]32
inactive: Potency [1] | Potency [18] | Potency [3] | Potency [6] | Potency [7] | Potency [8] | Potency [16] | Potency [9] | Potency [10] | Potency [19] | Potency [11] | Potency [12] | Potency [13] | Potency [17] | outcome [14]

C[C@@H](c1ncncc1F)C(O)(Cn1cncn1)c1ccc(F)cc1F (some centres not stated)
inactive: Potency [1] | Potency [18] | Potency [3] | Potency [4] | Potency [6] | Potency [7] | Potency [8] | Potency [16] | Potency [9] | Potency [20] | Potency [10] | Potency [19] | Potency [11] | Potency [17] | outcome [14] | Potency [15]

O=C(O)CC(=O)C(=O)O
active: Potency [15] 54.6 µM
inactive: Potency [1] | Potency [18] | Potency [3] | Potency [4] | Potency [5] | Potency [6] | Potency [7] | Potency [8] | Potency [16] | Potency [9] | Potency [12] | Potency [13] | outcome [14]

CCCCCCCCCCCCCCCCOS(=O)(=O)O
active: Potency [18] 23.9 µM | Potency [6] 21.3 µM
inactive: Potency [1] | Potency [3] | Potency [5] | Potency [7] | Potency [16] | Potency [9] | Potency [20] | Potency [10] | Potency [11] | Potency [17] | outcome [14] | Potency [15]
